Out of some 290,000 compounds screened, about 3,000 (1%) were called active. Only a selection was taken, and actives are over-represented in it overall. A number with no mark means an inactive call. No stated cut-off is given here; in the data, active means inhibition mostly above about 36% (no sharp cut-off); inactive means mostly below about 34%.

The nature of the assay: NOD1 signaling inhibitors, primary screen, cell-based, luminescence, uHTS (AID 1578).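 Further: HEK-293T reporter cells stimulated with the NOD1 agonist gamma-tri-DAP.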 The note with it: NOD1-driven NF-kB luciferase reporter cells, at 4 µM, stronger effect = higher value. A general note: Reporter assays use an easily measured gene product as a stand-in for the process of interest.
Consider `O=C(Nc1nc2ccccc2[nH]1)c1ccc(Br)o1`, for which the inhibition (usually the drop in the measured response relative to a control, in per cent) was -21.2%.

In the case of `CC(=O)N1CCOc2cc(S(=O)(=O)NC(C)c3ccccc3)c(Cl)cc21` (stereo unspecified), the inhibition is 59.9% (active). As to `O=S(=O)(NCCN1CCOCC1)c1ccc(-c2ccc(S(=O)(=O)NCCN3CCOCC3)cc2)cc1`, the inhibition was -11.2%.

For `COc1ccc(-c2nnn(CC(=O)c3ccccc3)n2)cc1OC`, the inhibition was -8.9%. Regarding `CC1CCCN(c2nc3ccccc3nc2C(C#N)S(=O)(=O)c2ccccc2)C1` (stereo unspecified), the inhibition is 102% (active).

As to `CC(C)(C)C1=CC(=O)C(N2CCOCC2)=CC1=O`, the inhibition is 3.6%. As for `Oc1cccc2ccc(/C=C/c3cccs3)nc12`, the inhibition was -7.6%. For `CN(CCCN1CCOCC1)C(=O)c1cc(COc2cccc(C(F)(F)F)c2)on1` the value was -8.6%; for `CCOc1ccc(NCCC(O)c2ccc(F)cc2)cc1` (stereo unspecified), 34.5% (active); for `O=C(CSc1cccc2cccnc12)N/N=C/c1ccc(O)cc1`, -3.1%. Consider `Fc1ccc(CNCC2CCCO2)cc1` (stereo unspecified), for which the inhibition is 2.2%. `CCN(Cc1ccncc1)Cc1nc(CC2CC2)no1`: the inhibition is -8.9%. Regarding `COC(=O)C1=C(Cn2cnc3ccccc32)NC(=O)NC1c1cc(C)ccc1C` (stereo unspecified), the inhibition is 14.7%. The value for `CN(C)c1ccc(/C=C2/SC(=O)N(CCN=C3NS(=O)(=O)c4ccccc43)C2=O)cc1` was -8.3%; that for `CC(NC(=S)Nc1ccc(OC(F)F)c(Cl)c1)C(C)(C)C` (stereo unspecified) was -14.8%. For the compound `CC(C)CC(=O)NC(NC(=S)Nc1sc2c(c1C#N)CCCC2)C(Cl)(Cl)Cl` (stereo unspecified), the inhibition is 64.5% (active). For `CN(C)S(=O)(=O)c1cccc(NC(=O)c2cnccn2)c1` the value was -27.8%; for `O=C(NCC1CCCO1)c1ccc(S(=O)(=O)N2CCC(c3nc4ccc(Cl)cc4[nH]3)CC2)cc1` (stereo unspecified), -25.9%. As to `CN1C(=O)/C(=C\c2ccccc2)Sc2ccc(C(=O)N3CCN(c4ccccn4)CC3)cc21`, the inhibition was 46.8%. In the case of `Cn1nnnc1SCC(=O)Nc1nc(-c2ccc(F)c(F)c2)cs1`, the inhibition was -20.9%.

For `CCOc1c(Br)ccc2c1sc1nc[nH]c(=O)c12`, the inhibition was 66.7% (active). For `CC(C)Cc1nc2sc3c(NCc4ccco4)ncnc3c2c2c1COC(C)(C)C2` the value was -25.1%; for `CCCc1cc(=O)[nH]c(/N=C(\N)Nc2ccccc2)n1`, -6.1%; for `COc1cccc2sc(Nc3nnc(-c4cccs4)o3)nc12`, 84.7% (active). On to `O=C(O)c1cccc(NC(=S)N/N=C/c2cccnc2)c1`, for which the inhibition is -15.4%. The value for `NS(=O)(=O)c1cccc(NC(=O)c2cc(=O)c3ccccc3o2)c1` was -9.2%. On to `CCOc1ccc(N2C(=O)CC(NCCNc3ccc(C(=O)c4cccs4)cc3)C2=O)cc1` (stereo unspecified), for which the inhibition is -13.5%.

Regarding `O=C(Nc1ccc(Oc2ccc(Cl)cc2)c(Cl)c1)c1cc(I)cc(I)c1O`, the inhibition is -14.3%. The value for `CCn1c(=O)c2cc(C(=O)NCc3cccs3)sc2c2ccccc21` was -17.9%; that for `Cc1oc(-c2ccccc2Cl)nc1CN1CCCCC1CO` (stereo unspecified) was -13.9%. For `O=C(NCc1ccncc1)C(=O)Nc1nc(C23CC4CC(CC(C4)C2)C3)cs1` the value was -11.3%. As for `Oc1ccc(Br)cc1C=Nc1ccc2c3c(cccc13)CC2`, the inhibition was 101% (active). The value for `CCOc1ccc(/C=C/C(=O)C(C(N)=O)=C2SCCS2)cc1` was 8.8%; that for `O=C(CSc1nc2ccccc2s1)Nc1ccc2c(c1)OCO2` was 12.2%. For `Oc1c(Br)cc(Br)cc1C=Nc1cccnc1` the value was 67.4% (active); for `COc1cc(OC)cc(OCC(O)Cn2cnc(-c3ccccc3)c2)c1` (stereo unspecified), -19.2%.

For the compound `CCOC(=O)c1[nH]c2ccccc2c1NC(C)=O`, the inhibition was 2.4%.

For `Cc1nnc(SCC(=O)NC(=O)Nc2ccc3c(c2)OCCO3)s1`, the inhibition was -25.8%. The value for `CCCc1nc2ccccc2c(C(=O)OCC(=O)Nc2cccc(S(=O)(=O)N3CCOCC3)c2)c1CC` was 25.8%; that for `COc1cccc(NC(=O)Cn2nc(Cc3cccnc3)c3ccccc3c2=O)c1` was -18.3%; that for `O=C1c2ccccc2C2=Nc3ccccc3SC(c3ccc(Cl)cc3)C12` (stereo unspecified) was 74.7% (active). The value for `c1ccc(-c2noc(-c3ccncc3)n2)nc1` was -30.8%; that for `COc1ccc(/C=N/NC(=O)CCn2nnc3ccccc32)cc1` was -3.7%; that for `O=Nc1c(O)n(Cc2cccc(Cl)c2)c2ccccc12` was 34.1%.

For `COc1cccc(/C=C2\SC(=S)N(CCCC(=O)N3CCCCC3)C2=O)c1`, the inhibition was 0%.

In the case of `c1ccc2oc(C3=NNC(=NC4CC4)SC3)cc2c1`, the inhibition was 86.6% (active). As for `N#Cc1c(NC(=O)CSc2nnc(-c3ccccc3O)n2-c2ccccc2)sc2c1CCCC2`, the inhibition was -23.8%. For the compound `CCCCn1c(=O)[nH]c(=O)c2c1nc(CN1C(=O)c3ccccc3S1(=O)=O)n2CCC`, the inhibition was -23.3%.

On to `FC(F)(F)c1cccc(-c2ccc(/C=N/Nc3nncc(-c4ccccc4)n3)o2)c1`, for which the inhibition is -58.3%. With `Cc1cc(-n2c(C)cc(C(=O)CN3C(=O)NC4(CCCC4)C3=O)c2C)no1`, the inhibition was -20.6%.

For `COC(=O)Cc1ccc(NC(=O)c2ccc(NC(=O)c3ccco3)cc2)cc1`, the inhibition was -16%. The value for `O=C(/C=C\Nc1ccccc1Br)c1ccc2c(c1)OCO2` was 59.6% (active); that for `COCCN(Cc1cc2cc(C)ccc2n2nnnc12)C(=S)Nc1ccc(C)cc1` was 10.5%; that for `Cc1ccc2[nH]cc(C(=O)CN3CCN(c4ccccn4)CC3)c2c1` was -23%. As for `CC(=O)Nc1ccc(C2=NNC(=Nc3ccc(S(=O)(=O)N4CCOCC4)cc3)SC2)cc1`, the inhibition is -12.4%.

`COCCn1c(=S)[nH]c2cc(C(=O)N3CCN(c4cccc(Cl)c4)CC3)ccc2c1=O`: the inhibition was 13.3%. The value for `C#CCN1C(=O)C(O)(CC(=O)/C=C/c2ccco2)c2ccccc21` (stereo unspecified) was -14.4%; that for `O=S(=O)(Nc1nc(-c2ccccc2)cs1)c1cc(Cl)ccc1Cl` was 40.9%; that for `Cc1nccn1CC(O)COc1ccc([N+](=O)[O-])cc1` (stereo unspecified) was -5.8%. The value for `CC1=C(C(=O)OCc2ccccc2)C(c2ccccc2Cl)NC(=O)N1CCCC(=O)O` (stereo unspecified) was 17.1%. Turning to `O=C(/C=C/c1ccc(F)cc1)NC(=S)NC1CCCCC1`, the inhibition was 36.3% (active).

Values taken from PubChem BioAssay AID1578 (Sanford-Burnham Center for Chemical Genomics, 2009).
